# D1 antag – blocks dopamine activation of the human D1 receptor | HEK293 TREx D1 cells, calcium flux, dopamine EC80; active compounds read low | activity change, negative = inhibition, % at 10 µM | AID 504652 | 360,000 compounds, 3.2% hits; in the data active means activity change below about -30%; further: on the % scale 0 is the no-effect control and ±100 the full control effect
#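 Cells carrying a force-coupled, tetracycline-inducible human D1 receptor report calcium flux. Each well gets a 10 s baseline, compound with 180 s monitoring, then an EC80 dopamine stimulus with a second 180 s kinetic read.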
# TRHR enhancer – allosteric enhancers of human TRH receptor; P34981; TRHR cells, fluo-8 calcium fluorescence, EC20 TRH enhancement; enhancement, % at 2 µM; 360,000 compounds, 0.66% hits; in the data active means enhancement above about 30%; further: 0% is about no effect
# Target sequence (P34981 whole entry, looked up): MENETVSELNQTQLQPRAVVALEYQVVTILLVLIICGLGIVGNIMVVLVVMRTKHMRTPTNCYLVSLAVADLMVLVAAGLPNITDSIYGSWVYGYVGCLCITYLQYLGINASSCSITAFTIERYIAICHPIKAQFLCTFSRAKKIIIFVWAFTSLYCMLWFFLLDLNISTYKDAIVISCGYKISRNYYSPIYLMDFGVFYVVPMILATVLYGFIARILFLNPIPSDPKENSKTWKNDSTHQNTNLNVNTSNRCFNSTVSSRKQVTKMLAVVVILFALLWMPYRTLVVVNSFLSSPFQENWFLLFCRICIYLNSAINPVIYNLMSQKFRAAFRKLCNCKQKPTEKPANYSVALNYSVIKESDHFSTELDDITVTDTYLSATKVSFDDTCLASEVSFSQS
#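 Enhancer read-out: after compound pinning and an initial kinetic agonist-mode read, an EC20 of TRH (10 nM final) was injected and fluo-8 calcium signal (Ex 480/Em 530) followed at 1 s/cycle for 100 cycles in TRHR-expressing cells.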
# D1 ag – activates the human D1 dopamine receptor. HEK293 T-REx D1 cells, calcium flux, agonist mode. activation, % at 2 µM. 360,000 compounds, 1% hits. AID 504660; further: 0% is about no effect
#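 Inducible HEK293 T-REx D1 cells, force-coupled to calcium signalling, were plated at 4000 cells/well with tetracycline and held overnight at 30 C. After no-wash calcium dye loading, compound-evoked calcium rise over 180 s flagged agonists.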
# D1 PAM – potentiators of human D1 dopamine receptor | HEK293 TREx D1 cells, calcium flux, dopamine EC20 potentiation | potentiation, % at 10 µM | 360,000 compounds, 0.036% hits | AID 504651; in the data active means potentiation above about 30%; further: 0% is about no effect
# GRP78 ERSR act – induces the endoplasmic reticulum stress response in human glioma cells | U87-MG GRP78 promoter luciferase reporter, 16 h | Potency, µM, without a hit: at the top dose activation, hits mostly activators | 420,000 compounds, 0.02% hits; active means well fitted activation curve with a large enough effect; further: potency means the concentration at half of the fitted maximal effect; series mostly up to about 76 µM; % of control where 0% means no effect; nearly all actives have a fitted effect of over 35% in size
#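 ERSR induction read as luciferase luminescence (Bright-Glo, 10 min at room temperature) in stably transfected human U87-MG glioma cells exposed to compounds for 16 h, using GRP78 as sensor.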
# TRHR ag – agonists of human TRH receptor; P34981; TRHR cells, calcium flux fluo-8, FDSS agonist mode; activation, % at 2 µM; 360,000 compounds, 0.18% hits; AID 493084; further: 0% is about no effect
#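 Read-out: compound-evoked intracellular calcium rise in TRHR cells, fluo-8 dye, kinetic FDSS fluorescence at 1 s/cycle following a 10-cycle baseline. Cells cultured overnight before dye loading (30 min–1.5 h, RT).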
# Starred values were filed as active, the others as inactive; . = no result shown. Sampled rows, rich in hits. Any-hit rate of the full collection: about 4%. Unless noted, no stated cut-off is given here; in the data, active means activation above about 30%; inactive means the rest.
SMILES,D1 antag,TRHR enhancer,D1 ag,D1 PAM,GRP78 ERSR act,TRHR ag
O=[N+]([O-])c1cccc(CNc2ccc3c(c2)CCC3)c1,-5,-3,2,1,2%,0
Cc1ccc(C)c(Cn2nnc(C(=O)Nc3ccc4c(c3)OCCO4)c2N)c1,-4,7,50*,6,8%,8
CC(C)(C)OC(=O)N[C@@H](C(=O)OC(C)(C)C)c1ccccc1,-35*,-5,-1,-6,-3%,0
CCC(NC(=O)Nc1nnc(C(F)(F)F)s1)(C(F)(F)F)C(F)(F)F,-58*,-3,31*,-11,-4%,12
COc1ccc(Cl)cc1Nc1ncnc2c1c(-c1ccccc1)cn2-c1ccccc1,-58*,-16,-1,-2,-3%,-1
Cc1noc(-c2ccc(C(F)(F)F)cc2)c1NC(=O)Nc1ccc(Cl)cc1,-42*,-11,25,-13,-2%,0
CC1(C(=O)Nc2ccc3c(c2)OCCO3)CCN1C(=O)CC1CCCC1 (configuration not stated),.,.,.,.,-4%,.
Cc1noc(C)c1C(=O)Nc1nc(-c2ccccc2Cl)cs1,-25,9,2,-5,3%,0
COc1ccc(C(CC(=O)Nc2ncccc2C)N2Cc3ccccc3C2=O)cc1OC (configuration not stated),9,-1,5,-5,-3%,0
CC(C)c1[nH]nc2c1C(C1C=CCCC1)C(C#N)=C(N)O2 (configuration not stated),17,3,-1,-2,-13%,-1
CCc1cc(C(=O)NCC2Cc3cccc(-c4ccc(C(=O)OC)cn4)c3O2)no1 (configuration not stated),.,.,.,.,-6%,.
CC(=O)N(Cc1ccco1)C1(C(=O)NC2CCCC2)CCCCC1,-11,-1,4,-6,-3%,0
NC(=S)n1[nH]c(-c2ccc([N+](=O)[O-])cc2)c(N=Nc2ccccc2[N+](=O)[O-])c1=O,-51*,11,2,-12,-2%,1
O=C(NC1CCCC1)C(c1ccsc1)N(C(=O)Cc1cccs1)c1cccc(F)c1 (configuration not stated),-32*,-1,5,-9,-1%,0
CC(OC(=O)c1ccccc1C(=O)N(C)C1CCCCC1)C(=O)NC1(C#N)CCCCC1 (configuration not stated),21,-2,1,-5,-4%,0
O=C(c1cccs1)N1CCC(c2ccccc2)C1 (configuration not stated),-85*,2,0,-1,1%,-2
COC(=O)c1ccc(NC(=O)C2CCCN(S(C)(=O)=O)C2)cc1 (configuration not stated),-33*,-5,2,-2,-2%,0
Cc1cccc(-n2nnnc2SCc2csc(-c3ccccc3)n2)c1,-26,3,42*,-2,-2%,-1
CC#CC[N+](C)(C)CCCCCCCCCCCC,6,-2,34*,3,-6%,0
CC(=O)Nc1c(C(=O)Nc2cccc(C)c2)nnn1-c1ccc(C)cc1,-34*,-5,11,-1,-1%,1
CC1Cc2cc(-c3csc(NC(=O)Cc4cccs4)n3)ccc2N1S(C)(=O)=O (configuration not stated),-42*,-8,8,-5,-6%,-1
COc1ccc(C2C=C(c3ccccc3)Nc3nc(NC(=O)/C=C/c4ccc(Cl)cc4)nn32)cc1 (configuration not stated),-77*,-5,1,1,-2%,0
COc1ccc(NS(=O)(=O)c2ccc3[nH]c(=O)[nH]c3c2)cc1OC,-12,32*,2,-6,-5%,1
COc1cc(N=c2ssnc2Cl)cc(OC)c1,-4,2,5,3,-11%,-2
Cc1cc2occ(CC(=O)Nc3nnc(C4CC4)s3)c2cc1C,-13,-4,-2,-5,-3%,0
CCC(=O)Nc1cnc(NC(=O)c2cccc(F)c2)cc1C,8,5,8,-6,-13%,1
CCOc1ccc(-c2nnc(SCC(=O)Nc3ccccc3C(F)(F)F)o2)cc1,4,0,3,1,1%,0
CC(=O)N1CCCc2cc(S(=O)(=O)N3CCCC(C(=O)NCc4ccc(C)cc4)C3)ccc21 (configuration not stated),-29,1,16,-11,-2%,0
O=C1c2cccc(OCc3ccc(F)cc3)c2CCN1Cc1ccccc1,-1,0,-2,-2,-5%,1

# Compound activity (PubChem)
